# Laboratory results: PubChem BioAssay AID651784 (National Center for Advancing Translational Sciences (NCATS), 2012)
# Results filed as inconclusive are left out. Activity calls are given as the source filed them. The call rests on the fitted dose curve; in most records, active means well fitted inhibition curve with a large enough effect; inconclusive means small, poorly fitted or top-dose-only effect; inactive means no such curve, though single readings can be large or run the other way.
# Experiment: Acumen qHTS Assay for Inhibitors of the mTORC1 Signaling Pathway in MEF (Tsc2-/-, p53-/-) Cells: Hit Validation;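 further: phospho-rpS6 Ser235/236 immunofluorescence normalized to propidium iodide cell count; nearly all actives have a fitted effect of over 65% in size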;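 on activity change, negative = inhibition: cells exposed to compound for 24 hours; plate controls were DMSO for no effect and 7.5 nM rapamycin control for full effect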
# Conditions: Acumen imaging; activity change, negative = inhibition: at 37.3 µM (top of the series)
# Potency means the concentration at half of the fitted maximal effect.
Compound,"activity change, negative = inhibition [%]",Potency
COc1ccc(C(=O)Nc2ccc(OCc3cc(=O)n4ccccc4n3)cc2)cc1,7.16,
CCCCOC(=O)c1ccc(NC(=O)c2ccc3c(c2)CCN3S(=O)(=O)c2ccccc2)cc1,-14.2,
Cc1cc(C)cc(OCC(=O)Nc2cccc(-c3nc4ccccc4[nH]3)c2)c1,-6.64,
Cc1ccc(CN2C(=O)C(=O)c3cc(Br)cc(C)c32)cc1,,9.27 µM (active)
COc1ccc(NC(=O)C(NC(=O)/C=C\c2ccc3c(c2)OCO3)c2ccccc2)cc1 (stereo not given),,11.7 µM (active)
CCc1ccc(-n2c(=O)c3c4c(sc3n(CC(=O)c3ccc(F)cc3)c2=O)CCC4)cc1,-153,
CCOc1ccc(S(=O)(=O)N(C(=O)c2ccncc2)c2ccc3oc(C)c(C(=O)OC)c3c2)cc1,,3.69 µM (active)
COc1ccc(S(=O)(=O)NCCc2csc3nc(-c4ccc(Cl)cc4)nn23)cc1C,,11.7 µM (active)
Cc1ccc(S(=O)(=O)c2nc(-c3ccco3)oc2SC(C)c2ccccc2)cc1 (stereo not given),-7.74,
COc1cc(Br)ccc1C1C(C(=O)Nc2ccc(C)cc2C)=C(C)Nc2nnnn21 (stereo not given),-23.7,
COc1ccc(CNC(=O)C2CCN(c3nc4ccc(C)cc4[nH]3)CC2)cc1,22.4,
Cc1cccc(N(C)S(=O)(=O)c2ccc(-c3cc(C)no3)s2)c1,-13.9,
COc1ccc2c(c1)CCc1c(C(=O)Nc3c(C)nn(Cc4ccc(Cl)cc4)c3C)noc1-2,-75.9,
O=C(Cn1c(=O)c2cccn2c2ccccc21)NCc1ccccc1F,18.1,
CCOc1ccc(CC(=O)NC2CC(=O)N(c3ccc4c(c3)OCCO4)C2)cc1 (stereo not given),-2.04,
